Screening results: PubChem BioAssay, several laboratories
HNF4A DNA FP: change in binding of human HNF4 alpha to DNA. P41235. HNF4a-FITC DNA binding, fluorescence polarization, 1 h. activity change, % at 10 µM. 360,000 compounds, 0.3% hits. AID 1224865; in the data active = activity change above about 30%, passing the limit was not always enough
Target sequence (P41235 whole entry, looked up): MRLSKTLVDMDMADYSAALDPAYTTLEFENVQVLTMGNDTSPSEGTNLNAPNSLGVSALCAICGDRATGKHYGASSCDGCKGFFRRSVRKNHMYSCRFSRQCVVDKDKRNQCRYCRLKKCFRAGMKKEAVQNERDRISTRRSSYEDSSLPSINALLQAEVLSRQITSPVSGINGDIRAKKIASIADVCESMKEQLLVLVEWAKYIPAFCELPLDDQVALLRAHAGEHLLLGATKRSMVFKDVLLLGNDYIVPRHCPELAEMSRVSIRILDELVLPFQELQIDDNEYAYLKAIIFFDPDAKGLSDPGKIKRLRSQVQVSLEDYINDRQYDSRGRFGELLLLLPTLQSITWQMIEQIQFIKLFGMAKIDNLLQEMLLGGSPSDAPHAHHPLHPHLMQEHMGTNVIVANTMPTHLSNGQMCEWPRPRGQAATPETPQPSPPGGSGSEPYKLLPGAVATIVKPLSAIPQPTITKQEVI
Rpn11 block: blocks the human proteasome subunit Rpn11; O00487; human 26S proteasome, Ub4-pepOG fluorescence polarization; 20S core pre-blocked with epoxomicin; inhibition, % at 20 µM; 360,000 compounds, 0.59% hits;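 active = inhibition at 20 µM, scaled to each plate's controls, above about 33%, limit read from the data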
Myeloid diff MLP: myeloid differentiation induction; AID 624256; calls only at 10 µM; ER-HoxA9 myeloid progenitors, lysozyme-GFP differentiation, flow cytometry; 360,000 compounds, 1% hits;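 active = normalized GFP-positive differentiation at or above the plate's own cutoff, the solvent-only control mean plus 3 SD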;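 also: cells exposed to compound for four days before flow analysis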
TPT1 inhibitor: blocks Candida albicans tRNA 2'-phosphotransferase; recombinant caTPT1, FP RNA substrate dephosphorylation; inhibition, % at 5 µM; 300,000 compounds, 0.81% hits;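 active = inhibition above the mean of all tested compounds plus 3 SD, set per screening campaign, cut at about 24% in these data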;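 also: plate controls were DMSO alone for no effect and ferristatin control at 100 nM for full effect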
* marks the source's active call; other numbers are inactive results. Shown are actives, neighbours in structure and some others; about 2.1% of the full set was active somewhere.

Screening CC1(C(=O)NS(=O)(=O)c2ccc(C#N)cc2)CCN1C(=O)Cc1ccc(Cl)cc1Cl (configuration not stated) returned HNF4A DNA FP 0.8, Rpn11 block -13.0 and Myeloid diff MLP inactive.
`CCO/C(C)=N/n1c2nc3ccccc3nc2c2c(=O)n(Cc3ccccc3Cl)c(C)nc21` gave HNF4A DNA FP 10.9, Rpn11 block -10.2, Myeloid diff MLP active and TPT1 inhibitor 22.8.
`CC(=O)NN1C(=O)/C(=C/c2ccc(Br)o2)SC1=S` gave HNF4A DNA FP 60.2*, Rpn11 block 33.9, Myeloid diff MLP inactive and TPT1 inhibitor 11.8.
`CC(C)OP(=O)(OC(C)C)/C(C=O)=N\Nc1ccc([N+](=O)[O-])cc1` gave HNF4A DNA FP -0.2, Rpn11 block 3.3, Myeloid diff MLP inactive and TPT1 inhibitor -0.7.
`Cc1ccc2nc(SCC(=O)c3cc(C)n(C)c3C)[nH]c2c1` gave HNF4A DNA FP 2.4, Rpn11 block -7.9, Myeloid diff MLP inactive and TPT1 inhibitor -1.1.
`O=C(CSc1cccc2cccnc12)N/N=C/c1ccc(O)cc1` gave HNF4A DNA FP 1.6, Rpn11 block -7.2, Myeloid diff MLP inactive and TPT1 inhibitor -1.8.
Screening CC(C)(O)C#Cc1ccc(N2C(c3ccsc3)=Cc3ccc(F)cc3C2c2c[nH]c3ccc(C#N)cc23)cc1 (configuration not stated) returned HNF4A DNA FP 23.1 and Myeloid diff MLP active.
For CC(/C=C/c1ccc(O)cc1)=N/O the results were HNF4A DNA FP 1.9, Rpn11 block -2.0, Myeloid diff MLP active and TPT1 inhibitor -0.6.
Screening CCOC(=O)C1=C(O)c2ccccc2C(=O)/C1=C\c1ccc(C)cc1 returned HNF4A DNA FP 5.9, Rpn11 block -1.6, Myeloid diff MLP active and TPT1 inhibitor -4.6.
For C[C@H](CO)N1C[C@H](C)[C@@H](CN(C)CC2CC2)OCc2cnnn2CCCC1=O the results were HNF4A DNA FP 0.5, Rpn11 block 5.4 and Myeloid diff MLP active.
`CSCCC(NC(=O)c1ccccc1Br)C(=O)NCC1CCCCC1` (configuration not stated) gave HNF4A DNA FP -2.5, Rpn11 block 6.7, Myeloid diff MLP active and TPT1 inhibitor 1.5.
Screening COc1ccc(S(=O)(=O)NCCc2cn3nc(C)c(C)nc3n2)cc1F returned HNF4A DNA FP -2.5, Rpn11 block -2.0, Myeloid diff MLP inactive and TPT1 inhibitor 4.2.
Screening CC(O)C(NS(=O)(=O)c1ccc(Cl)cc1)C(=O)OCC(=O)N1CCN(c2ccccc2)CC1 (configuration not stated) returned HNF4A DNA FP -1.2, Rpn11 block 3.9, Myeloid diff MLP inactive and TPT1 inhibitor -2.4.
For COc1ccc(NC(=O)CCCOc2ccc(Cl)c(C)c2)cc1S(=O)(=O)N1CCOCC1 the results were HNF4A DNA FP -0.7, Rpn11 block 0.9 and Myeloid diff MLP inactive.
`CCc1noc(C)c1C(=O)OCC(=O)Nc1ccccc1SC` gave HNF4A DNA FP 0.8, Rpn11 block -3.0 and Myeloid diff MLP inactive.
For N#CCSc1ccccc1NC(=O)CN1C(=O)C2CC=CCC2C1=O (configuration not stated) the results were HNF4A DNA FP 5.0 and Myeloid diff MLP active.
Screening C[C@H]1CN([C@@H](C)CO)C(=O)CCCn2cc(nn2)CO[C@@H]1CN(C)S(=O)(=O)c1ccc(Oc2ccccc2)nc1 returned HNF4A DNA FP 0.4, Rpn11 block -8.6 and Myeloid diff MLP active.
Screening CCCN1CCC(=O)N([C@H](CSc2ccc(OC)cc2)Cc2ccccc2)CC1 returned HNF4A DNA FP -1.4, Rpn11 block 7.6, Myeloid diff MLP active and TPT1 inhibitor -2.1.
`O=C(Nc1ccc(F)cc1)C(c1cc2ccccc2o1)N1CCN(c2cccc(C(F)(F)F)n2)CC1` (configuration not stated) gave HNF4A DNA FP -4.6 and Myeloid diff MLP inactive.
`O=c1oc2ccccc2cc1-c1nc2ccccc2o1` gave HNF4A DNA FP 4.3, Rpn11 block -4.2, Myeloid diff MLP inactive and TPT1 inhibitor -1.3.
`O=C(CSc1nnc(C2CC2)n1CC1CCCO1)Nc1ccc(Cl)cc1` (configuration not stated) gave HNF4A DNA FP 0.3, Rpn11 block -2.5, Myeloid diff MLP inactive and TPT1 inhibitor -0.9.
For CC(=O)Nc1ccc(S(=O)(=O)NC2C3(C)CCC(C3)C2(C)C)cc1 (configuration not stated) the results were HNF4A DNA FP 1.4, Rpn11 block 1.1 and Myeloid diff MLP inactive.
Screening S=C(NCC1CCCO1)N1CCN(Cc2ccccc2)CC1 (configuration not stated) returned HNF4A DNA FP 1.3, Rpn11 block 11.6, Myeloid diff MLP inactive and TPT1 inhibitor -0.6.
For CNc1ccc(Br)cc(C(=O)/C=C/c2ccc3c(c2)OCO3)c1=O the results were HNF4A DNA FP -9.3, Rpn11 block -6.1, Myeloid diff MLP inactive and TPT1 inhibitor 18.3.
`Cc1c(Cl)cccc1NC(=O)COC(=O)c1ccc(CN2CCCC2=O)cc1` gave HNF4A DNA FP -2.0, Rpn11 block 9.5 and Myeloid diff MLP inactive.
`C#CCOCCOCCOCCNc1nc(N2CCN(C(=O)CCCCCCCCCCNC(=O)Cn3cc(C[C@@H](C)O)nn3)CC2)nc(N2CCN(C(=O)CCCCCCCCCCNC(=O)[C@H](CCCCN)n3cc(CCCC(=O)O)nn3)CC2)n1` gave HNF4A DNA FP 3.5, Rpn11 block -1.5, Myeloid diff MLP inactive and TPT1 inhibitor 3.7.
Cc1c(Cl)cccc1NC(=O)NN1CCN(C)CC1 was read as HNF4A DNA FP 1.4, Rpn11 block -1.7 and Myeloid diff MLP active.
For Cc1c(-c2ccc(F)cc2)nc(N)c(C#N)c1-c1ccco1 the results were HNF4A DNA FP 39.1*, Myeloid diff MLP inactive and TPT1 inhibitor 14.8.
Screening COc1ccc(-c2nn(-c3ccccc3)cc2CO)cc1 returned HNF4A DNA FP -3.2, Rpn11 block -3.5, Myeloid diff MLP inactive and TPT1 inhibitor 1.8.
For CC/C(C)=N/NC(=O)c1[nH]c2ccc(C)cc2c1-c1ccccc1 the results were HNF4A DNA FP -0.5, Rpn11 block -2.0, Myeloid diff MLP active and TPT1 inhibitor -2.2.
Cc1ccc(CON=C2CCN(c3ncc(C(F)(F)F)cc3Cl)CC2)cc1 was read as HNF4A DNA FP 4.4, Rpn11 block -3.4, Myeloid diff MLP active and TPT1 inhibitor -3.9.
For c1cnc2c(SCc3ccc(-c4nnco4)cc3)cccc2c1 the results were HNF4A DNA FP -0.2, Rpn11 block 21.9, Myeloid diff MLP inactive and TPT1 inhibitor 0.9.
Screening CCCCC(CC)CNC(=O)C1CC=CCC1C(=O)O (configuration not stated) returned HNF4A DNA FP 3.0, Rpn11 block -0.7, Myeloid diff MLP inactive and TPT1 inhibitor 2.1.
For Cc1cccc(/C=C/C(=O)c2ccc([N+](=O)[O-])o2)c1 the results were HNF4A DNA FP -0.4, Rpn11 block 0.3, Myeloid diff MLP inconclusive and TPT1 inhibitor 2.0.
